PubChem BioAssay (NCI)
This is part of a sample that, as a whole, favours compounds with a hit. Of some 83,000 tested, about 20% had one in any assay.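 Single-concentration screen, 48 h exposure, 96-well plates. Endpoint: percent growth. Below 10 = active.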 A number with no mark means an inactive call. Active and inactive are the calls of the source.

What follows are compounds tested on A549/ATCC NSCLC (assay: NCI-60 one-dose screen, 48 h (100 = growth as untreated, 0 = no growth, -100 = all killed)). Settings: 10 µM unless noted.
Procedure: Growth inhibition of the A549/ATCC human Non-Small Cell Lung tumor cell line is measured as a screen for anti-cancer activity. Cells are grown in 96 well plates and exposed to the test compound for 48 hours. Compounds are tested at a single concentration, which is 10^-5 M for most compounds. The reported endpoint is percent growth (GI% or GIPRCNT), where numbers from 0 - 100% represent growth inhibition, and numbers from -100% - 0 represent cell death. For example, a value of 40 represents 60% growth inhibition. A value of 0 means no net growth occurred over the course of the experiment. A value of -40 indicates 40% of cells at the beginning of the experiment died by the end of the experiment. A value of -100 means all cells are dead at the end of the experiment.
NCI-60 Human Tumor Cell Lines Screen was performed using the standard one-dose NCI protocol, which is described in more detail at https://dtp.cancer.gov/discovery_development/nci-60/default.htm.
Compounds with GIPRCNT values below 10 were considered active. Activity score was based on GIPRCNT using the following formula: […]
Score is 0 for GIPRCNT values of 100 or above, 50 for GIPRCNT values of 0, and 100 for GIPRCNT values of -100.

| Structure (SMILES) | growth |
| --- | --- |
| Oc1ccc(CCCCCCc2ccc(O)cc2)cc1 | 47.6% |
| O=C(Nc1ccc(Oc2ccc(NC(=O)Nc3ccccc3Cl)cc2)cc1)Nc1ccccc1Cl | -3.15% (active) |
| O=C1c2ccccc2C(=O)c2c1oc1ccc3ccccc3c21 | 60.8% |
| OC(c1cc2cc(Cl)ccc2c2cc(C(F)(F)F)ccc12)C1CCCCN1 (stereo not given) | -85.9% (active) |
| O=c1cc(N2CCOCC2)oc2c(-c3ccc4c(c3)OCCO4)csc12 | 12.9% |
| CCC1CCc2nc3sc(C(=O)Nc4cccc(F)c4)c(N)c3cc2C1 (stereo not given) | 66.3% |
| COc1ccc(/C=C(/C(=O)N2CCN(c3ccccc3)CC2)c2cc(OC)c(OC)c(OC)c2)cc1N | 24% |
| NCCCOc1cc2ccccc2cc1C(=O)NCCCOc1cc2ccccc2cc1C(=O)Nc1ccc(Cl)cc1O | -75.2% (active) |
| C=C(C)c1ccc(/C=N/NC(N)=S)cc1 | 118% |
| Fc1ccc(-c2ccnc3nc(-c4ccncc4)nn23)cc1 | 98.4% |
| CCCCCCCCCCCCCCCc1cc(O)ccc1[N+](=O)[O-] | 96.8% |
| COC(=O)C(C)NC1=C(Cl)C(=O)C(NC(C)C(=O)OC)=C(Cl)C1=O (stereo not given) | 98.9% |
| CNCCCNc1ccnc2cc(Cl)ccc12 | 1.29% (active) |
| CC(=O)Nc1ccc(Cl)cc1Cl | 95.3% |
| Clc1ccccc1Nc1nnc(-c2ccncc2)s1 | 95% |
| CCc1ccc(Nc2ncnc3c2cnn3-c2cccc(Br)c2)cc1 | 97.2% |
| CC(C)CC(NC(=O)OCC1c2ccccc2-c2ccccc21)C(=O)O (stereo not given) | 95.1% |
| CC1(C)C2CCC(O)(C(=O)O)C1C2 (stereo not given) | 111% |
| CCOC(=O)c1ccc(NCCC(=O)O)cc1 | 103% |
| COc1cccc(NC(=O)c2c(-c3ccccc3)c(-c3ccccc3)n[nH]c2=O)c1 | 100% |

| Structure (SMILES) | growth |
| --- | --- |
| CN(C)c1ccc(Nc2c3ccccc3nc3ccccc23)cc1 | 14.2% |
| CCCCCc1c(C)[nH]c(/C=C2\N=C(c3ccc[nH]3)C=C2CC)c1C | -86.4% (active) |
| CCC(C)C1NC(=O)c2nc(oc2-c2ccccc2)-c2csc(n2)-c2csc(n2)-c2nc(oc2C)-c2coc(n2)CNC(=O)C(C(C)CC)NC1=O (stereo not given) | -76.6% (active) |
| CCCCCCCCCCC(C(O)c1ccccc1)N1CCCCC1 (stereo not given) | 47.3% |
| CC(C)c1ccc(Cn2ccc3c4c(N)nc(NC5CC5)nc4ccc32)cc1 | -80.9% (active) |
| CCCCn1c(-c2ccc(F)cc2)nc2cc(OC)c(OC)cc2c1=O | 19.7% |
| COc1cccc2nc(Nc3cccc(NC(=O)c4ccc(N5CCN(C)CC5)c(C(F)(F)F)c4)c3)ccc12 | 25.3% |
| CCCCOc1ncnc2nc[nH]c12 | 99.3% |
| CC(CN1CCN(CCOCCO)CC1)CN1c2ccccc2Sc2ccc(Cl)cc21 (stereo not given) | 75.1% |
| CC1CN(CCCOC(=O)Nc2ccc(Cl)cc2)CCN1C(C)(C)C (stereo not given) | 103% |
| Cc1cc(N=Nc2ccc(-c3ccc(N=Nc4ccc(O)c(C(=O)O)c4)cc3)cc2)c(N)c(N=Nc2ccc(C(=O)O)cc2)c1N | 102% |
| CCOC(=O)C(=CNc1ccccc1Cl)C(=O)OCC | 85.6% |
| COc1cccc(/C=N/N=C(N)N)c1 | 102% |
| COc1ccc(/C=C(/C(=O)N2CCN(c3ccccc3)CC2)c2cc(OC)c(OC)c(OC)c2)cc1O | 17.4% |
| COc1cc(-c2csc(NC(=O)Nc3cccc(C(F)(F)F)c3)n2)cc(OC)c1OC | 34.2% |
| COc1ccccc1/C=N\NC(=S)Nc1ccc(F)cc1 | 68% |
| Cc1cc(C)cc(CCCCCCCCCCCCCCCCCC(=O)O)c1 | 96.6% |
| CN1CCN(Cc2ccc(NC(=O)c3cccc(C#Cc4cnc(N)c5ncccc45)c3F)cc2C(F)(F)F)CC1 | 38.2% |
| Brc1cccc(-n2ncc3c(Nc4ccc(-c5nnc(-c6ccccc6)o5)cc4)ncnc32)c1 | 109% |
| CC(CN1CCN(C)CC1)CN1c2ccccc2Sc2ccc(C(F)(F)F)cc21 (stereo not given) | 41.2% |
